Results reported in the supplement of paper PMC11732987, “Enantioselective OTUD7B fragment discovery through chemoproteomics screening and high-throughput optimisation” (Communications Chemistry, 2025).

Columns and labels:
Test in all cases: log2 ratio of Biotin-Ahx-Ub-VS probe labelling (fragment/DMSO); higher = less target engagement (more negative = stronger competition), active = hit call of the paper (q ≤ 0.05, log2 ratio ≤ -1)
Details in all cases: compound concentration: 200 uM; treatment time: 3 h
[1] = target: T1, USP42 (UniProt Q9H9J4)
T1 sequence (whole entry): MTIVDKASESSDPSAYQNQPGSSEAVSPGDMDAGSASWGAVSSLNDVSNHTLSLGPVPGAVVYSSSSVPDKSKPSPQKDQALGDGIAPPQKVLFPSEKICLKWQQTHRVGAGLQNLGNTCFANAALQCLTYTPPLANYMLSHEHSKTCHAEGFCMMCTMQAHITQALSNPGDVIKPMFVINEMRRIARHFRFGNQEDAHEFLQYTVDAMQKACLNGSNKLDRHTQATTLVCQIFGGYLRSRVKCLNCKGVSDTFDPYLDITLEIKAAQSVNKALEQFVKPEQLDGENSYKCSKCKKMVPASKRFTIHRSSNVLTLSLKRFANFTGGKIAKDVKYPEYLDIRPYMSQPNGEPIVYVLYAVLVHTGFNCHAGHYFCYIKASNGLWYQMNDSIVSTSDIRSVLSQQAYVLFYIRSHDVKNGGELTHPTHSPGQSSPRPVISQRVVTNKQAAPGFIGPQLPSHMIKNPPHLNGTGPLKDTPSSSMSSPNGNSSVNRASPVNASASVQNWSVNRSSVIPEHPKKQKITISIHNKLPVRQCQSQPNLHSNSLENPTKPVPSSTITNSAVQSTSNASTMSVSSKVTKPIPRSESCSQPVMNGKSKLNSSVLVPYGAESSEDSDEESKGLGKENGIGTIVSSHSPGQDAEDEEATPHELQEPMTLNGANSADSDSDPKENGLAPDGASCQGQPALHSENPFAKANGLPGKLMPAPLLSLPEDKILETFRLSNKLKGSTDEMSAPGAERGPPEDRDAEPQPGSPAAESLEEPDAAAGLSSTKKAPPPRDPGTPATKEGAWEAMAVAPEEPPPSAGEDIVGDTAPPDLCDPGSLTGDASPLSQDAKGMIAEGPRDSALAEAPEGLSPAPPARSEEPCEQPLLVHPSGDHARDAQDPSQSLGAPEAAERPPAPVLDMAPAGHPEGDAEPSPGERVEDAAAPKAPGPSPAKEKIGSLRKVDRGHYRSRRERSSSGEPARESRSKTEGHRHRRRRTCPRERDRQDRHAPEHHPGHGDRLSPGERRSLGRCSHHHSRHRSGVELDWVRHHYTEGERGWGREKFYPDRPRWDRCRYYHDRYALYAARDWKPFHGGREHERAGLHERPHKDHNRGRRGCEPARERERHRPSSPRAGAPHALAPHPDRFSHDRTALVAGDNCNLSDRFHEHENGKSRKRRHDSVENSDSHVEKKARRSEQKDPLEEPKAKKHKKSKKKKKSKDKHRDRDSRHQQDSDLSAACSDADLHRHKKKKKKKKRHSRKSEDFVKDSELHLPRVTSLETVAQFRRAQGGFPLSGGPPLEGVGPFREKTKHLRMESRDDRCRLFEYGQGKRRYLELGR
Procedure, shortened: (§1)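 Labelling with Biotin-Ahx-Ub-VS (0.5 µM final, 1 h) followed a 3 h triplicate treatment of HEK293T lysate (495 µg per sample, Tris/CHAPS/IGEPAL buffer with protease inhibitors) with fragment at 200 µM or vehicle. Labelled DUBs were NeutrAvidin-enriched, digested with LysC and trypsin, and run by diaPASEF LC-MS/MS. The values, average log2 fragment/vehicle ratios by unpaired t-test, come from global-median-normalised Spectronaut label-free quantities. Proteins with ≥2 unique peptides were used.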

[2] = target: USP46 (UniProt P62068)
Sequence of USP46 (P62068 whole entry): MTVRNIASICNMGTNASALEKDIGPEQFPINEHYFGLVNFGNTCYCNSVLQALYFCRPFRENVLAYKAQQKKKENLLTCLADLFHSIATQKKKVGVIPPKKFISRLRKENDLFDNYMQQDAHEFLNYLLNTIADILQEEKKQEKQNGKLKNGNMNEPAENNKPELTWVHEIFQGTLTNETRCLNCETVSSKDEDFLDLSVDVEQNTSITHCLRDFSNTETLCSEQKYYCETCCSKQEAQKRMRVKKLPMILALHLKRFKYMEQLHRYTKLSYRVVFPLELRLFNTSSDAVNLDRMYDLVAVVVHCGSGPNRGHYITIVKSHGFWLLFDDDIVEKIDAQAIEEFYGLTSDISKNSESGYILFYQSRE
Procedure, shortened: as §1

[3] = target: T2, USP47 (UniProt Q96K76)
T2 sequence (whole entry): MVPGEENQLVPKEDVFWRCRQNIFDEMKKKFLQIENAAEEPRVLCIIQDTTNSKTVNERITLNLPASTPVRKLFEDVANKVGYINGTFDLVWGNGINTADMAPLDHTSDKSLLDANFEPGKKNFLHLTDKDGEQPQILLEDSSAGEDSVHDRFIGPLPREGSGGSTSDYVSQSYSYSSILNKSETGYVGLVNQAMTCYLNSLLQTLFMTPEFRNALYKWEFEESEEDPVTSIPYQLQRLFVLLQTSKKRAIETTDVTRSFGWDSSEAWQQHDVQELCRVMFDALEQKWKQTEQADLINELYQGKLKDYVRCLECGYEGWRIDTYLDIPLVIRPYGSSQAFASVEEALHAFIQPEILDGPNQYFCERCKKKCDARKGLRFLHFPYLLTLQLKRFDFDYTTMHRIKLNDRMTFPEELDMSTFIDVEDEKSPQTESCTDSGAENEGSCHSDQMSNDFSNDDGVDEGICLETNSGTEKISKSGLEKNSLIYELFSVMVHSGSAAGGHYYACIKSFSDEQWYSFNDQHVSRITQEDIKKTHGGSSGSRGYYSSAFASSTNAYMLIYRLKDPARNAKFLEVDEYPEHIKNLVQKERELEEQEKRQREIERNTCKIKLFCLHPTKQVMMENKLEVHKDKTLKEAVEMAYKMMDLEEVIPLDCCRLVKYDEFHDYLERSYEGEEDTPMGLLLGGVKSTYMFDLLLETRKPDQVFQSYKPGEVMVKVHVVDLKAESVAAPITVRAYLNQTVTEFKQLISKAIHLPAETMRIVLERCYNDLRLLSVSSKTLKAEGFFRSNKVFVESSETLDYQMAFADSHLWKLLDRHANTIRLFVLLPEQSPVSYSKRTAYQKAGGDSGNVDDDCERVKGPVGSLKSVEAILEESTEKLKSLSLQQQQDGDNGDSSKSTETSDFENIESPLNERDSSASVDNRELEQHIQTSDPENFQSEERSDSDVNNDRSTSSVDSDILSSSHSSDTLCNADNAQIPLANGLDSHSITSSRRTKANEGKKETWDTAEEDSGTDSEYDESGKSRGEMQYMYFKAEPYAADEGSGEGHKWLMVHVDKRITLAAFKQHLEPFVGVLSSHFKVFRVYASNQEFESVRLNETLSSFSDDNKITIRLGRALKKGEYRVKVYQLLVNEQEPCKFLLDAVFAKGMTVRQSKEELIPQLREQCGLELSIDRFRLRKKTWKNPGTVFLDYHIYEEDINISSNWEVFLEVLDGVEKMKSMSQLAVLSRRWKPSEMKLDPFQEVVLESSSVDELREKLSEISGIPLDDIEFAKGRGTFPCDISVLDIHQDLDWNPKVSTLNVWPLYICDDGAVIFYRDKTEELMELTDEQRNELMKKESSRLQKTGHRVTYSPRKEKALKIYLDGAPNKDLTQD
Procedure, shortened: as §1

[4] = target: T3, USP48 (UniProt Q86UV5)
T3 sequence (whole entry): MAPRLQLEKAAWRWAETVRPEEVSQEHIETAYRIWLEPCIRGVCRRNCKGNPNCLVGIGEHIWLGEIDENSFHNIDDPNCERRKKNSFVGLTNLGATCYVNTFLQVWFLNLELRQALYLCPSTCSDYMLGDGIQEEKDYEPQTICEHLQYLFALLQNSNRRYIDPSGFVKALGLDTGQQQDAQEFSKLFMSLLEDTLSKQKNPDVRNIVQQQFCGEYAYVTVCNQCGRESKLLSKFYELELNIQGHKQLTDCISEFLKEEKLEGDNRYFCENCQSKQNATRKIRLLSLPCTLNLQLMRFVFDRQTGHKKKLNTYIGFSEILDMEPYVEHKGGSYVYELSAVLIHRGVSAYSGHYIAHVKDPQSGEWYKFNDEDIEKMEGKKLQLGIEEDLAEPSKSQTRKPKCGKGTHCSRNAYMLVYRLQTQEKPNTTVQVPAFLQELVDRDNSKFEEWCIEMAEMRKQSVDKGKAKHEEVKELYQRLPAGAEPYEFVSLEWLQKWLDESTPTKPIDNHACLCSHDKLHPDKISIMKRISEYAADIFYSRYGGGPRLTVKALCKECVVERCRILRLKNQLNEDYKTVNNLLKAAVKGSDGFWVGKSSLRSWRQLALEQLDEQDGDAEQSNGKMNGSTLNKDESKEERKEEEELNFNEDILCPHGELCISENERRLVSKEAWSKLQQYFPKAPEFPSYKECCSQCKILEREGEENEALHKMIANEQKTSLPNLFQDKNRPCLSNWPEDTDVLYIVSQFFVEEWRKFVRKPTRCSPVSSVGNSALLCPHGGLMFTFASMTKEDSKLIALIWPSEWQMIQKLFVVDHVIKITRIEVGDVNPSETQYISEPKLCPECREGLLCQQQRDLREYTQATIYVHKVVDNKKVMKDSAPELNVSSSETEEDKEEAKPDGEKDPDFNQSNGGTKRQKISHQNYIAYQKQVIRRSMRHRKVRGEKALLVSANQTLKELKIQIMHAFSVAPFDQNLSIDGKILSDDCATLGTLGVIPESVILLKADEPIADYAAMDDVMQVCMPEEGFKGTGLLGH
Procedure, shortened: as §1

[5] = target: T4, USP5 (UniProt P45974)
T4 sequence (whole entry): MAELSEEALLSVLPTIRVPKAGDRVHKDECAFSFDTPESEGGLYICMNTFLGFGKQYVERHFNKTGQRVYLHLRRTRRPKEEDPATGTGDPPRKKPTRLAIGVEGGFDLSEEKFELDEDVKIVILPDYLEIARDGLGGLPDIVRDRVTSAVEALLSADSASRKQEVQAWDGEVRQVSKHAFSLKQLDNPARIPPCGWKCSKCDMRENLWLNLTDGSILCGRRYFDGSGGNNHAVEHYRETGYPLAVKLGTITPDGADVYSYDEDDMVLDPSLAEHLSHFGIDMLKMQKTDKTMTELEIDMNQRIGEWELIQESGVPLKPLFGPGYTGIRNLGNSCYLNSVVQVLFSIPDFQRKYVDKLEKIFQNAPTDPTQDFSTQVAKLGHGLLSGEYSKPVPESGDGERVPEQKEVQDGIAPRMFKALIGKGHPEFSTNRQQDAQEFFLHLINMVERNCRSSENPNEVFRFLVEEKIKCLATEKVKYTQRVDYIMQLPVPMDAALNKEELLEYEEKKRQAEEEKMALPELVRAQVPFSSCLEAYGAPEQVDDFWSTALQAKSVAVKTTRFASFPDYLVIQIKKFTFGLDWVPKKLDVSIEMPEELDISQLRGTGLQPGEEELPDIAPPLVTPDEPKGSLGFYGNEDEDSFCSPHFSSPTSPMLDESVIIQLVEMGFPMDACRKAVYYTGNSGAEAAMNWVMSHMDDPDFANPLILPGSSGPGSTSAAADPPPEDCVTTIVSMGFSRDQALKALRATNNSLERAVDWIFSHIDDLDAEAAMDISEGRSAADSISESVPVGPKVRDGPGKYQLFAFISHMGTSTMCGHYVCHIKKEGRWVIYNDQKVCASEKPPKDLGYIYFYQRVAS
Procedure, shortened: as §1

[6] = target: USP54 (UniProt Q70EL1)
Sequence of USP54 (Q70EL1 whole entry): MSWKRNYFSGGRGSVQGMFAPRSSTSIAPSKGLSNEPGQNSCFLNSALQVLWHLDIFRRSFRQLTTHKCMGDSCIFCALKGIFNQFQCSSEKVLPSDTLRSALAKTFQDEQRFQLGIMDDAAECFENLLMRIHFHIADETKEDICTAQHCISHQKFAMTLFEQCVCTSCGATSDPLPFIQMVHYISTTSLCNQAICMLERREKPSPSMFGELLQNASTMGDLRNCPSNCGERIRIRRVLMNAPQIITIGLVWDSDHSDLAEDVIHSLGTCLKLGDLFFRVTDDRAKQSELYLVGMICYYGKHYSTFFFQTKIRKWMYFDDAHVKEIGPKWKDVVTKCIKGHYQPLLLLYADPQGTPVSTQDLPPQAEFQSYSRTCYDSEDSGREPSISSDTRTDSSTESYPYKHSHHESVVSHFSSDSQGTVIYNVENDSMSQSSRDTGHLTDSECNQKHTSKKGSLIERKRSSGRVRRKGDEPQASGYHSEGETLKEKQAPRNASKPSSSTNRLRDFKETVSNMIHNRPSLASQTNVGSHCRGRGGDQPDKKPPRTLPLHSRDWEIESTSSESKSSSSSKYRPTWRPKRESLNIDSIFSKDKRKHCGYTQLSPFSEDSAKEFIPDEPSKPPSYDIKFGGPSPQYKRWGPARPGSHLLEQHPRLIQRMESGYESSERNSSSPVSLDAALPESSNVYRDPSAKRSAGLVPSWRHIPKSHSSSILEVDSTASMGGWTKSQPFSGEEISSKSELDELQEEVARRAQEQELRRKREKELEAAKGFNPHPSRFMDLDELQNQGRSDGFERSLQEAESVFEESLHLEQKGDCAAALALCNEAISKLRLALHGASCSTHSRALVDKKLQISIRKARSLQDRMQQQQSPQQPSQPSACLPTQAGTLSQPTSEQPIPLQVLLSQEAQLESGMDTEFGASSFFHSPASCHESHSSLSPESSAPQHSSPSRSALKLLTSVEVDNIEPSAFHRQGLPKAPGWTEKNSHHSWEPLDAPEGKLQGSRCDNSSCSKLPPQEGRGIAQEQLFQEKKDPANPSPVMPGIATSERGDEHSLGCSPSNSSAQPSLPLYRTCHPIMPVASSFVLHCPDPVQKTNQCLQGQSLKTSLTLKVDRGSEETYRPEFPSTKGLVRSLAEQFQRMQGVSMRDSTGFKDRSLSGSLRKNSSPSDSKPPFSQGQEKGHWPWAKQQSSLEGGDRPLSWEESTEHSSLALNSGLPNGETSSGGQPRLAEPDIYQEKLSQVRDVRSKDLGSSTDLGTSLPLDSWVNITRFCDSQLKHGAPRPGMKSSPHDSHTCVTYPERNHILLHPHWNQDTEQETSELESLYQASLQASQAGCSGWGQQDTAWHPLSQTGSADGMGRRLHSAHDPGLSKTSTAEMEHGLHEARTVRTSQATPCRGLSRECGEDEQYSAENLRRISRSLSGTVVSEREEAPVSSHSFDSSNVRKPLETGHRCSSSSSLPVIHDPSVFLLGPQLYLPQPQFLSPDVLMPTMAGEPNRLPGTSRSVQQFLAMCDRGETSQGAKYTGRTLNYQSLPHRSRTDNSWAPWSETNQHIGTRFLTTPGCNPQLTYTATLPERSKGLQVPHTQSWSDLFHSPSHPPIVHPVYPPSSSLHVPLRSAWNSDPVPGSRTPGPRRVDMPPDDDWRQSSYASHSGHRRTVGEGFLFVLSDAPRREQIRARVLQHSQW
Procedure, shortened: as §1

[7] = target: USP7 (UniProt Q93009)
Sequence of USP7 (Q93009 whole entry, looked up): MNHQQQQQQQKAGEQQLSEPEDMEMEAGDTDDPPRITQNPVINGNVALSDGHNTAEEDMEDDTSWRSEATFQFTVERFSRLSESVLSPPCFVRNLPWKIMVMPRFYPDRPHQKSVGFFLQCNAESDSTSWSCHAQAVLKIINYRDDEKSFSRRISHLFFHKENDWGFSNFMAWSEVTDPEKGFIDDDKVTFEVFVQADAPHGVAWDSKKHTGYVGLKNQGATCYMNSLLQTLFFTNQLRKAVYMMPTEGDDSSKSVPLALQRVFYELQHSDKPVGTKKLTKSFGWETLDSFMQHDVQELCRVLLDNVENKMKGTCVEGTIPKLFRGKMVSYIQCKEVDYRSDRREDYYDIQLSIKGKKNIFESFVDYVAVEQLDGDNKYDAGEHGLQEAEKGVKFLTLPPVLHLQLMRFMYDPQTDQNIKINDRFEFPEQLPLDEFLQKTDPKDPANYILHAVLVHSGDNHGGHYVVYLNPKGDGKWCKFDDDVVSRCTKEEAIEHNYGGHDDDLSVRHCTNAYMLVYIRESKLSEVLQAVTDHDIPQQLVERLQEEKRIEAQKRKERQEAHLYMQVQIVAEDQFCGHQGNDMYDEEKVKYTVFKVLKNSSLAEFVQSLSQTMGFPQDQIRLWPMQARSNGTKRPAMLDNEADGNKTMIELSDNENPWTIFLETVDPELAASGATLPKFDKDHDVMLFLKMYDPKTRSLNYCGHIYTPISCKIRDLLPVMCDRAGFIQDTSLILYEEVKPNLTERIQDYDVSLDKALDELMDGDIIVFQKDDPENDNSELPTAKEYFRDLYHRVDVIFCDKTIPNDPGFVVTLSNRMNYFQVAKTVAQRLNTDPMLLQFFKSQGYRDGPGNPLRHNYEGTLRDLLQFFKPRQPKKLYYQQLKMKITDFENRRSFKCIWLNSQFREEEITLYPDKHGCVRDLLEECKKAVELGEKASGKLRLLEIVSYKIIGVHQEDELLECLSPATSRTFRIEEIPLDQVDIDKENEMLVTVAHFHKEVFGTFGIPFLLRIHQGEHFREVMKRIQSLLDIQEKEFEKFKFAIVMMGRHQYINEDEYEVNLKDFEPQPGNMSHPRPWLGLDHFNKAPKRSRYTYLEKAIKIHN
Procedure, shortened: as §1

[8] = target: T5, USP8 (UniProt P40818)
T5 sequence (whole entry): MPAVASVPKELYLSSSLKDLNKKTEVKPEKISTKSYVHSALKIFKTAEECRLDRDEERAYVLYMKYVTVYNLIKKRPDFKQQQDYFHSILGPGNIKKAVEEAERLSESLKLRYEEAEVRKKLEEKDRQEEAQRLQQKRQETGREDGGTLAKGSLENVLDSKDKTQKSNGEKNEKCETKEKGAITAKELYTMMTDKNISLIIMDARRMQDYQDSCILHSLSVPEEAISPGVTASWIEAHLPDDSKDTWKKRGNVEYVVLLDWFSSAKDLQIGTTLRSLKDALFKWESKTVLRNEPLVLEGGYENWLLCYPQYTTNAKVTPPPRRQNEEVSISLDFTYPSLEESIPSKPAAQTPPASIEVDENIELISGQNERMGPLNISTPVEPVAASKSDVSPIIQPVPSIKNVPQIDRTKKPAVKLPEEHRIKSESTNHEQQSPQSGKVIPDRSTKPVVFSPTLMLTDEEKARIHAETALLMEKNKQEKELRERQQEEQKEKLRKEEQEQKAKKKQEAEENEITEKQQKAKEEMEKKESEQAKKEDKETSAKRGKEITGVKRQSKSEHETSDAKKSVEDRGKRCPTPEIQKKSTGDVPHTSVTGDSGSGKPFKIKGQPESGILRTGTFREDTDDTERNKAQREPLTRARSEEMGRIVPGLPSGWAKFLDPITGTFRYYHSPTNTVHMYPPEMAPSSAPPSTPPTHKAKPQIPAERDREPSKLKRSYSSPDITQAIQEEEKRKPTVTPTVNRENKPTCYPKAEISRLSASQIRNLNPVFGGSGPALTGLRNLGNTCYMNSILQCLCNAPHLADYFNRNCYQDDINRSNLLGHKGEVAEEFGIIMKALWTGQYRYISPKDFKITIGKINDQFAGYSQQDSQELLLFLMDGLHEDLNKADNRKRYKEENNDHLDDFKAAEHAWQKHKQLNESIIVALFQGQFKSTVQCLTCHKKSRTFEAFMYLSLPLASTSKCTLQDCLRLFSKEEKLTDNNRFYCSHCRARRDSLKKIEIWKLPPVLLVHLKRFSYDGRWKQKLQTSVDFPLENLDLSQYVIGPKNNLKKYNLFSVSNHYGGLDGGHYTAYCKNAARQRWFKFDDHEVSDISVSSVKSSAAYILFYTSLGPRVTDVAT
Procedure, shortened: as §1

[9] = target: USP9X (UniProt Q93008)
Procedure, shortened: as §1

[10] = target: UniProt O00487
Sequence of UniProt O00487 (O00487 whole entry): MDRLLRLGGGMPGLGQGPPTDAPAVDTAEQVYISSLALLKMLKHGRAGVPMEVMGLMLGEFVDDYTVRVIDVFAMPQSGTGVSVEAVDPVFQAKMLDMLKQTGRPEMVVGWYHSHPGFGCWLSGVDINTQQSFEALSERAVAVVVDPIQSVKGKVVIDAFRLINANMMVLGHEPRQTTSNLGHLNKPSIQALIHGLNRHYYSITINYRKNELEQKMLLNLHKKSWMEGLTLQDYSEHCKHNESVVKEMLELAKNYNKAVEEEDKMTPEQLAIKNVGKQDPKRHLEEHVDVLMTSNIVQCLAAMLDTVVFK
Procedure, shortened: as §1

Measured: log2 ratio of Biotin-Ahx-Ub-VS probe labelling

O=C(CCl)N1CCOC2(CCC2)CC1
inactive: [1] -0.307 | [2] 0.0174 | [3] -0.785 | [4] -0.374 | [5] 0.235 | [6] -0.505 | [7] -0.145 | [8] -0.275 | [9] -0.0935 | [10] 0.0511
